PubChem BioAssay AID1159580 (chemical genetic matrix, 2015)
Several values for one entry are separate records, joined by “and”; a condition that tells them apart may be missing. Identical values can stand only once. About 2,000 (36%) of roughly 5,500 compounds were called active. About 18% were inconclusive and are not listed. Rule as the data show it: active = normalized growth mostly below about 0.91 (no sharp cut-off); inconclusive = no clear call, values can overlap the other calls; inactive = mostly above about 0.92. The list shows a part of the results.

Assay: chemical genetic growth profiling, strain panel (AID 1159580);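 also: tested at 20 µM; growth read once vehicle control cultures reached saturation at 30 °C; 1 = growth at the plate median or of vehicle wells; lower values mean less growth of the strain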
Conditions: growth OD

Measured: normalized growth

CC(N=C(NC#N)Nc1ccncc1)C(C)(C)C (stereo not drawn)
inactive: S. cerevisiae deletion strains, locus YJR043C, strain POL32, active compounds read low 1.02 | S. cerevisiae deletion strains, locus YJR075W, strain HOC1, active compounds read low 1.03 | S. cerevisiae deletion strains, locus YKL009W, strain mrt4, active compounds read low 1.04 | S. cerevisiae deletion strains, locus YKL068W, active compounds read low 1.01 | S. cerevisiae deletion strains, locus YKL085W, strain MDH1 (second series), active compounds read low 1.01 | S. cerevisiae deletion strains, locus YKL085W, strain MDH1, active compounds read low 1.01 | S. cerevisiae deletion strains, locus YKL160W, strain elf1, active compounds read low 0.97 | S. cerevisiae deletion strains, locus YKL190W, strain CNB1, active compounds read low 1.01 | S. cerevisiae deletion strains, locus YKR001C, strain vps1, active compounds read low 1.02 | S. cerevisiae deletion strains, locus YKR026C, strain gcn3, active compounds read low 0.978 | S. cerevisiae deletion strains, locus YKR091W, strain srl3, active compounds read low 0.993 | S. cerevisiae deletion strains, locus YLL001W, strain dnm1, active compounds read low 0.956 | S. cerevisiae deletion strains, locus YLL026W, active compounds read low 0.968 | S. cerevisiae deletion strains, locus YLL041C, strain sdh2, active compounds read low 0.982 | S. cerevisiae deletion strains, locus YLR027C, strain aat2, active compounds read low 0.967 | S. cerevisiae deletion strains, locus YLR039C, strain RIC1, active compounds read low 1.02 | S. cerevisiae deletion strains, locus YLR058C, strain SHM2, active compounds read low 1.01 | S. cerevisiae deletion strains, locus YLR102C, strain apc9, active compounds read low 1.02 | S. cerevisiae deletion strains, locus YLR221C, strain rsa3, active compounds read low 1.02 | S. cerevisiae deletion strains, locus YLR258W, strain gsy2, active compounds read low 1.01 | S. cerevisiae deletion strains, locus YLR262C, strain YPT6 (second series), active compounds read low 0.947 | S. cerevisiae deletion strains, locus YLR262C, strain YPT6, active compounds read low 1.04 | S. cerevisiae deletion strains, locus YLR268W, strain sec22, active compounds read low 1.06 | S. cerevisiae deletion strains, locus YLR320W, strain mms22, active compounds read low 1.02 | S. cerevisiae deletion strains, locus YLR330W, strain CHS5, active compounds read low 1.01 | S. cerevisiae deletion strains, locus YLR342W, strain FKS1 (second series), active compounds read low 0.984 | S. cerevisiae deletion strains, locus YLR342W, strain FKS1, active compounds read low 0.945 | S. cerevisiae deletion strains, locus YLR357W, strain rsc2, active compounds read low 0.957 | S. cerevisiae deletion strains, locus YLR370C, strain arc18, active compounds read low 0.972 | S. cerevisiae deletion strains, locus YLR371W, strain rom2, active compounds read low 1.04 | S. cerevisiae deletion strains, locus YLR384C, strain iki3, active compounds read low 0.968 | S. cerevisiae deletion strains, locus YLR418C, strain cdc73, active compounds read low 1.04 | S. cerevisiae deletion strains, locus YML016C, strain PPZ1, active compounds read low 1 | S. cerevisiae deletion strains, locus YML032C, strain rad52, active compounds read low 1.03 | S. cerevisiae deletion strains, locus YML120C, strain ndi1, active compounds read low 0.964 | S. cerevisiae deletion strains, locus YML124C, strain tub3, active compounds read low 1.01 | S. cerevisiae deletion strains, locus YMR058W, strain fet3, active compounds read low 0.978 | S. cerevisiae deletion strains, locus YMR078C, strain ctf18, active compounds read low 1.02 | S. cerevisiae deletion strains, locus YMR125W, strain sto1, active compounds read low 0.984 | S. cerevisiae deletion strains, locus YMR129W, active compounds read low 0.981 | S. cerevisiae deletion strains, locus YMR205C, strain PFK2, active compounds read low 0.984 | S. cerevisiae deletion strains, locus YMR223W, strain ubp8, active compounds read low 0.994 | S. cerevisiae deletion strains, locus YMR231W, strain pep5, active compounds read low 1 | S. cerevisiae deletion strains, locus YMR263W, strain SAP30, active compounds read low 1.04 | S. cerevisiae deletion strains, locus YMR307W, strain GAS1, active compounds read low 0.992 and 1.03 | S. cerevisiae deletion strains, locus YNL067W, strain RPL9B, active compounds read low 1.04 | S. cerevisiae deletion strains, locus YNL071W, strain lat1, active compounds read low 0.988 | S. cerevisiae deletion strains, locus YNL128W, strain TEP1, active compounds read low 1.02 | S. cerevisiae deletion strains, locus YNL153C, strain GIM3, active compounds read low 1.02 | S. cerevisiae deletion strains, locus YNL175C, strain NOP13, active compounds read low 1 | S. cerevisiae deletion strains, locus YNL197C, strain WHI3, active compounds read low 0.977 | S. cerevisiae deletion strains, locus YNL209W, strain ssb2, active compounds read low 0.993 | S. cerevisiae deletion strains, locus YNL224C, strain SQS1, active compounds read low 0.992 | S. cerevisiae deletion strains, locus YNL233W, strain BNI4, active compounds read low 1.02 | S. cerevisiae deletion strains, locus YNL248C, strain rpa49, active compounds read low 1.02 | S. cerevisiae deletion strains, locus YNL250W, strain rad50, active compounds read low 1.01 | S. cerevisiae deletion strains, locus YNL271C, strain bni1, active compounds read low 1.02 | S. cerevisiae deletion strains, locus YNL298W, strain CLA4, active compounds read low 1.02 | S. cerevisiae deletion strains, locus YNL307C, strain MCK1, active compounds read low 1.02 | S. cerevisiae deletion strains, locus YNL322C, strain KRE1 (second series), active compounds read low 0.982 | S. cerevisiae deletion strains, locus YNL322C, strain KRE1, active compounds read low 1.02 and 1 | S. cerevisiae deletion strains, locus YNR049C, strain mso1, active compounds read low 0.986 | S. cerevisiae deletion strains, locus YNR052C, strain pop2, active compounds read low 1.01 | S. cerevisiae deletion strains, locus YOL006C, strain TOP1, active compounds read low 1.08 | S. cerevisiae deletion strains, locus YOL012C, strain htz1 1.52 | S. cerevisiae deletion strains, locus YOL147C, strain pex11, active compounds read low 1.01 | S. cerevisiae deletion strains, locus YOR001W, strain rrp6, active compounds read low 0.957 | S. cerevisiae deletion strains, locus YOR061W, strain CKA2, active compounds read low 0.999 | S. cerevisiae deletion strains, locus YOR069W, strain VPS5, active compounds read low 1.01 | S. cerevisiae deletion strains, locus YOR070C, strain gyp1, active compounds read low 0.996 | S. cerevisiae deletion strains, locus YOR080W, strain dia2, active compounds read low 0.963 | S. cerevisiae deletion strains, locus YOR083W, strain WHI5 (second series), active compounds read low 0.984 | S. cerevisiae deletion strains, locus YOR083W, strain WHI5, active compounds read low 0.956 | S. cerevisiae deletion strains, locus YOR106W, strain vam3, active compounds read low 0.964 | S. cerevisiae deletion strains, locus YOR136W, strain idh2, active compounds read low 1.01 | S. cerevisiae deletion strains, locus YOR144C, strain elg1, active compounds read low 1.02 | S. cerevisiae deletion strains, locus YOR184W, strain ser1, active compounds read low 1.03 | S. cerevisiae deletion strains, locus YOR265W, strain rbl2, active compounds read low 0.98 | S. cerevisiae deletion strains, locus YOR270C, strain vph1, active compounds read low 0.997 | S. cerevisiae deletion strains, locus YOR290C, strain snf2, active compounds read low 1.01 | S. cerevisiae deletion strains, locus YOR316C, strain cot1, active compounds read low 1.02 | S. cerevisiae deletion strains, locus YPL051W, strain arl3, active compounds read low 0.985 | S. cerevisiae deletion strains, locus YPL055C, strain LGE1, active compounds read low 1.03 | S. cerevisiae deletion strains, locus YPL078C, strain atp4, active compounds read low 0.919 | S. cerevisiae deletion strains, locus YPL106C, strain sse1, active compounds read low 0.945 | S. cerevisiae deletion strains, locus YPL240C, strain hsp82, active compounds read low 0.972 | S. cerevisiae deletion strains, locus YPL241C, strain CIN2, active compounds read low 1 | S. cerevisiae deletion strains, locus YPR119W, strain clb2, active compounds read low 1.02 | S. cerevisiae deletion strains, locus YPR141C, strain kar3, active compounds read low 1.01 | S. cerevisiae deletion strains, locus YPR163C, strain tif3, active compounds read low 1.03 | S. cerevisiae deletion strains, locus YPR167C, strain met16, active compounds read low 1.02 | S. cerevisiae deletion strains, strain wtn01, active compounds read low 1.05 | S. cerevisiae strains, strain wild type, active compounds read low 1.01
